Here are results for 7 molecules from PubChem BioAssay (NCI).

SMILES strings stand for the structures. “And” between values parts separate entries of the source, which are not always exact repeats. Equal entries are not always repeated. About 83,000 compounds went through this panel and 20% of them were active in at least one assay; those are over-represented in the sample as a whole.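 48-hour exposure, single concentration, 96-well plates; percent growth endpoint where 0 means no net growth. Active: below 10.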 The source made the active and inactive calls.

Among the test systems are SR leukemia; OVCAR-8 ovarian; OVCAR-5 ovarian; OVCAR-4 ovarian; SK-OV-3 ovarian; IGROV1 ovarian; OVCAR-3 ovarian; HS 578T breast; NCI/ADR-RES ovarian; T-47D breast; BT-549 breast; MDA-MB-435 melanoma; SW-620 colon; MCF7 breast; HCC-2998 colon; KM12 colon; HCT-116 colon.
Common to all, as to assay: NCI-60 one-dose screen, 48 h (100 = growth as untreated, 0 = no growth, -100 = all killed)
Details in all cases: 10 µM unless noted

As to `Nc1ccccc1SC(CC(=O)c1ccccc1)c1cccc([N+](=O)[O-])c1` (stereo unspecified), the growth in the experiment with SR leukemia is 70.2% (inactive) and 2.4% (active); in the experiment on OVCAR-8 ovarian, 87.9% (inactive) and 92.8% (inactive); in the experiment on OVCAR-5 ovarian, 105% (inactive) and 119% (inactive); in the experiment with OVCAR-4 ovarian, 89% (inactive) and 74.5% (inactive); in the experiment with SK-OV-3 ovarian, 104% (inactive) and 109% (inactive); in the experiment on IGROV1 ovarian, 127% (inactive) and 96.5% (inactive). The growth with OVCAR-3 ovarian was 104% (inactive) and 66.5% (inactive); in the experiment on HS 578T breast, 106% (inactive) and 110% (inactive); in the experiment on NCI/ADR-RES ovarian it was 91.4% (inactive) and 92.9% (inactive); with T-47D breast, 88.3% (inactive) and 90% (inactive); in the experiment on BT-549 breast it was 103% (inactive) and 88.9% (inactive); with MDA-MB-435 melanoma it was 102% (inactive) and 85.5% (inactive). The growth with SW-620 colon is 14.1% (inactive) and 1.5% (active); with MCF7 breast it was 19.3% (inactive) and 19% (inactive); with HCC-2998 colon it was 110% (inactive); with KM12 colon it was 73.9% (inactive).
`Cc1nc(Nc2ccc(Cl)cc2)c2cnn(-c3ccccc3)c2n1`: the growth is 101% (inactive) with SR leukemia; 104% (inactive) in the experiment on OVCAR-8 ovarian; 108% (inactive) in the experiment on OVCAR-5 ovarian; 103% (inactive) in the experiment with OVCAR-4 ovarian; 116% (inactive) with SK-OV-3 ovarian; 112% (inactive) with IGROV1 ovarian. Moreover, the growth is 106% (inactive) in the experiment with OVCAR-3 ovarian; 97.9% (inactive) in the experiment on HS 578T breast; 98.2% (inactive) in the experiment on NCI/ADR-RES ovarian; 101% (inactive) in the experiment on T-47D breast; 102% (inactive) in the experiment on BT-549 breast; 94.7% (inactive) in the experiment with MDA-MB-435 melanoma. In addition, the growth is 98.4% (inactive) with SW-620 colon; 88.2% (inactive) in the experiment on MCF7 breast; 101% (inactive) in the experiment with HCT-116 colon; 105% (inactive) with HCC-2998 colon; 106% (inactive) in the experiment with KM12 colon.
Consider `CN(C)CC(CN(C)C)C(O)c1ccccc1` (stereo unspecified), for which the growth in the experiment with SR leukemia was 111% (inactive); with OVCAR-8 ovarian, 104% (inactive); with OVCAR-5 ovarian it was 106% (inactive); in the experiment on OVCAR-4 ovarian it was 102% (inactive); in the experiment with SK-OV-3 ovarian, 103% (inactive); with IGROV1 ovarian, 106% (inactive). Also, the growth in the experiment on OVCAR-3 ovarian is 115% (inactive); with HS 578T breast, 108% (inactive); in the experiment on NCI/ADR-RES ovarian, 100% (inactive); in the experiment with T-47D breast, 95.2% (inactive); in the experiment with BT-549 breast, 101% (inactive); in the experiment on MDA-MB-435 melanoma, 112% (inactive). The growth in the experiment on SW-620 colon was 111% (inactive); in the experiment on HCT-116 colon, 101% (inactive); with HCC-2998 colon, 111% (inactive); with KM12 colon, 102% (inactive).
As for `O=C(O)C(Cc1ccc(OS(=O)(=O)Cc2ccccc2)cc1)NS(=O)(=O)Cc1ccccc1` (stereo unspecified), the growth in the experiment with SR leukemia is 100% (inactive) and 85.8% (inactive); with OVCAR-8 ovarian it was 105% (inactive); in the experiment on OVCAR-5 ovarian, 123% (inactive) and 112% (inactive); with OVCAR-4 ovarian, 99.8% (inactive) and 109% (inactive); with SK-OV-3 ovarian it was 112% (inactive) and 120% (inactive); in the experiment with IGROV1 ovarian it was 106% (inactive) and 121% (inactive). In addition, the growth with OVCAR-3 ovarian was 111% (inactive) and 109% (inactive); in the experiment with HS 578T breast, 106% (inactive); with NCI/ADR-RES ovarian, 105% (inactive) and 112% (inactive); in the experiment on T-47D breast, 101% (inactive) and 99.9% (inactive); in the experiment on BT-549 breast, 104% (inactive) and 106% (inactive); in the experiment on MDA-MB-435 melanoma, 98.7% (inactive) and 111% (inactive). Moreover, the growth with SW-620 colon was 105% (inactive); in the experiment on HCT-116 colon, 105% (inactive) and 109% (inactive); in the experiment with HCC-2998 colon, 115% (inactive); in the experiment on KM12 colon, 101% (inactive) and 106% (inactive).
As for `Nc1ccc2ccc(NS(=O)(=O)N3CCCCC3)cc2c1`, the growth is 6.48% (active) in the experiment on SR leukemia; 34.2% (inactive) in the experiment with OVCAR-8 ovarian; 56.1% (inactive) in the experiment on OVCAR-5 ovarian; 39.2% (inactive) in the experiment with OVCAR-4 ovarian; 31.8% (inactive) in the experiment on SK-OV-3 ovarian; 76.3% (inactive) with IGROV1 ovarian. For the same molecule, the growth in the experiment on OVCAR-3 ovarian was -9.56% (active); in the experiment on HS 578T breast it was 20.9% (inactive); in the experiment with NCI/ADR-RES ovarian, -24.8% (active); in the experiment with T-47D breast it was 46.8% (inactive); in the experiment on BT-549 breast it was 29% (inactive); with MDA-MB-435 melanoma, -14.7% (active). Further, the growth in the experiment on SW-620 colon is 27.9% (inactive); with MCF7 breast, 17.8% (inactive); in the experiment on HCT-116 colon, 9.95% (active); with HCC-2998 colon, -3.22% (active); in the experiment on KM12 colon, 15% (inactive).
In the case of `CC(C)(C)C1=CC(=O)C(C(C)(C)C)=CC1=O`, the growth in the experiment with SR leukemia was 78.9% (inactive) and 97% (inactive); with OVCAR-8 ovarian, 91.5% (inactive) and 96.5% (inactive); with OVCAR-5 ovarian, 109% (inactive); in the experiment with OVCAR-4 ovarian, 93.3% (inactive) and 118% (inactive); with SK-OV-3 ovarian, 93.6% (inactive) and 102% (inactive); in the experiment with IGROV1 ovarian it was 95.5% (inactive) and 110% (inactive). Moreover, the growth was 111% (inactive) and 110% (inactive) in the experiment on OVCAR-3 ovarian; 104% (inactive) in the experiment on HS 578T breast; 108% (inactive) in the experiment on NCI/ADR-RES ovarian; 79.2% (inactive) and 112% (inactive) in the experiment with T-47D breast; 91.7% (inactive) and 110% (inactive) with BT-549 breast; 97.8% (inactive) and 110% (inactive) with MDA-MB-435 melanoma. For the same molecule, the growth with SW-620 colon was 106% (inactive) and 104% (inactive); in the experiment on MCF7 breast, 86.5% (inactive) and 97.2% (inactive); with HCT-116 colon, 88.5% (inactive) and 105% (inactive); in the experiment on HCC-2998 colon it was 94.4% (inactive) and 101% (inactive); with KM12 colon it was 110% (inactive).
Regarding `COC(=O)CCOc1ccccc1`, the growth was 99.5% (inactive) with SR leukemia; 91.1% (inactive) in the experiment on OVCAR-8 ovarian; 113% (inactive) in the experiment on OVCAR-5 ovarian; 92.8% (inactive) with OVCAR-4 ovarian; 106% (inactive) in the experiment on SK-OV-3 ovarian; 68.9% (inactive) in the experiment on IGROV1 ovarian. The growth in the experiment with OVCAR-3 ovarian was 97% (inactive); in the experiment on HS 578T breast, 195% (inactive); in the experiment on NCI/ADR-RES ovarian, 108% (inactive); in the experiment on T-47D breast it was 103% (inactive); in the experiment with BT-549 breast it was 91.7% (inactive); with MDA-MB-435 melanoma, 109% (inactive). The growth in the experiment with SW-620 colon was 107% (inactive); in the experiment on MCF7 breast, 89.3% (inactive); in the experiment with HCT-116 colon, 103% (inactive); in the experiment with HCC-2998 colon, 91% (inactive); in the experiment with KM12 colon, 102% (inactive).
